Source: PubChem BioAssay (EPA / NIEHS)
Calls of active or inactive are those of the source. How the source made its calls: active means hit-call score of the fitted dose curve at least 0.9, where 1 is the maximum; inactive means score below 0.9.

Experiments:
[1] = APR_HepG2_P-H2AX_72hr: Apredica 72-hour HepG2 Assay for H2AX Phosphorylation (AID 2282916); settings: imaging, actives raise or lower the signal;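 further: phospho-histone H2A.x immunostain intensity per cell marking DNA damage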
How it was run: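 Readout: phospho-H2A.x immunofluorescence (FITC secondary) plus Hoechst nuclear stain, high-content imaging at 20x, six fields/well. HepG2, 72 hr compound exposure, 0.39–200 uM, final DMSO 0.5% v/v. Gain or loss fitted relative to DMSO baseline.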

[2] = APR_HepG2_MitoMembPot_72hr: Apredica 72-hour HepG2 Assay for Mitochondrial Membrane Potential (AID 2282917); settings: imaging, actives raise or lower the signal
How it was run: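 HepG2 cells dosed 72 hr with compound at 0.39–200 uM in duplicate, 0.5% v/v DMSO final. Mitochondria stained with 250 nM MitoTracker Red CMXRos for 30 min before formaldehyde fixation, imaged by high-content fluorescence; bidirectional fit versus DMSO.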

[3] = APR_HepG2_MitoticArrest_72hr: Apredica 72-hour HepG2 Assay for Mitotic Arrest (AID 2282918); settings: high-content imaging, actives raise or lower the signal
How it was run: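 High-content imaging of fixed human HepG2 cells after 72 h compound exposure (0.39–200 uM, duplicates, 0.5% DMSO); mitotic arrest scored from phospho-histone H3 and nuclear Hoechst staining relative to DMSO.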

[4] = APR_HepG2_MicrotubuleCSK_72hr: Apredica 72-hour HepG2 Assay for Microtubule CSK Stabilty (AID 2282919); settings: HepG2 microtubule cytoskeleton, high-content imaging, actives raise or lower the signal
How it was run: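 HepG2, 72 hr cmpd exposure, 0.39–200 uM (10 pts, duplicate), 0.5% DMSO. 3.7% formaldehyde fix, 0.5% Triton perm, anti-alpha-tubulin/Cy5 plus Hoechst. HCS fluorescence intensity; bidirectional fit vs DMSO baseline; taxol as positive control.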

[5] = APR_HepG2_StressKinase_72hr: Apredica 72-hour HepG2 Assay for Stress Kinase (AID 2282921); settings: HepG2 stress kinase (phospho-c-Jun) imaging, actives raise or lower the signal
How it was run: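 Phospho-c-Jun immunofluorescence measured by high-content imaging at 20x, six fields per well; bidirectional curve fitting against DMSO as baseline. Dosing: 0.39–200 uM, 72 h, 0.5% DMSO final.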

[6] = APR_HepG2_StressKinase_24hr: Apredica 24-hour HepG2 Assay for Stress Kinase (AID 2282922); settings: HepG2 stress kinase (phospho-c-Jun) imaging, actives raise or lower the signal
How it was run: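 Read-out: phospho-c-Jun immunofluorescence (Cy3 secondary) quantified by high-content imaging at 20x, nuclei defined by Hoechst 33342. Human HepG2 liver cells dosed 24 hr, 0.39–200 uM, DMSO 0.5% v/v; gain or loss of signal fitted relative to DMSO.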

[7] = APR_HepG2_p53Act_72hr: Apredica 72-hour HepG2 Assay for p53 Activation (AID 2282923); settings: high-content imaging, actives raise or lower the signal;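 further: average cellular p53 protein immunofluorescence intensity in HepG2 cells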
How it was run: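 Readout: p53 immunofluorescence quantified by automated high-content imaging at 20x, six fields per well, nuclei located via Hoechst. Dosing ran 72 hr over ten concentrations from 0.39 to 200 uM; bidirectional curve fitting against DMSO baseline.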

[8] = APR_HepG2_MitoMass_72hr: Apredica 72-hour HepG2 Assay for Mitochondrial Mass (AID 2282924); settings: high-content imaging, actives raise or lower the signal;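 further: MitoTracker Red CMXRos stain intensity per cell imaged as mitochondrial mass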
How it was run: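 Read-out: MitoTracker Red fluorescence intensity from automated imaging (20x, six fields per well) in human HepG2 liver cells. Dosing ran 72 hr, 0.39–200 uM, 0.5% DMSO; bidirectional curve fitting versus DMSO baseline.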

[9] = APR_HepG2_NuclearSize_72hr: Apredica 72-hour HepG2 Assay for Nuclear Size (AID 2282925); settings: high-content imaging, actives raise or lower the signal
How it was run: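 Read-out: nuclear diameter from Hoechst 33342 images (ArrayScan, 20x, six fields/well), via cell-cycle image analysis. HepG2 were dosed 0.39–200 uM for 72 hr in 0.5% DMSO. Bidirectional fit relative to DMSO.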

[10] = ATG_CRE_CIS: Attagene CIS-FACTORIAL HepG2 Assay for human cAMP Responsive Element (CRE) binding protein 3 (AID 2282926); settings: HepG2 CRE cis-reporter, Attagene multiplexed mRNA; actives raise or lower the signal
How it was run: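 Endogenous transcription factor activity read via CRE-regulated reporter transcripts in transfected HepG2 cells. After 24 h exposure, RNA was reverse-transcribed, amplified, fluorescently labelled and sized by capillary electrophoresis; gain or loss fitted against DMSO.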

[11] = target: CCAAT/enhancer-binding protein beta (Homo sapiens) (UniProt P17676); experiment: ATG_C_EBP_CIS: Attagene CIS-FACTORIAL HepG2 Assay for human CCAAT/Enhancer Binding Protein (C/EBP) beta (AID 2282927); settings: HepG2 Attagene cis-factorial transcription factor reporter; actives raise or lower the signal
Sequence of CCAAT/enhancer-binding protein beta (Homo sapiens) (P17676 whole entry, looked up): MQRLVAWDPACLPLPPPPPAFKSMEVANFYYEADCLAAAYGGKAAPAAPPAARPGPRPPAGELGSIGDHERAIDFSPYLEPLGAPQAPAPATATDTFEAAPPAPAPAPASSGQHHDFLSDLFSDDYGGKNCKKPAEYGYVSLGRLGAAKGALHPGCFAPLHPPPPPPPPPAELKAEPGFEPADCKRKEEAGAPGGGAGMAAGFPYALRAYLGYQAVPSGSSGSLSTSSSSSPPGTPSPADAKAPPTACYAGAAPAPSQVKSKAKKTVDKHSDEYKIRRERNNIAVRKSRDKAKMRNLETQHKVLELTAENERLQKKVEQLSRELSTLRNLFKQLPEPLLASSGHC
How it was run: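 HepG2, transient MRTU transfection, 24 h treatment. RT-PCR plus CE fluorescence; DMSO negative control, bidirectional fit.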

[12] = ATG_CMV_CIS: Attagene CIS-FACTORIAL HepG2 Assay for human CMV (Internal Marker) (AID 2282928); settings: HepG2 CMV promoter reporter, transcription factor profiling; actives raise or lower the signal;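 further: endpoint acts as a background internal control marker rather than a target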
How it was run: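 Readout: fluorescent reporter cDNA fragments separated by capillary electrophoresis after RT-PCR and HpaI cut. Cells: HepG2 carrying transfected cis-promoter reporter constructs, dosed 24 h. Endpoint serves as background internal-marker control, fit bidirectionally versus DMSO.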

[13] = ATG_DR4_LXR_CIS: Attagene CIS-FACTORIAL HepG2 Assay for human Liver X Receptor (LXR), DR4 submotif (AID 2282929); settings: HepG2 Attagene DR4 cis-reporter, mRNA transcription; actives raise or lower the signal
How it was run: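 HepG2 cells transiently transfected with cis-promoter-driven multiplexed reporter units (DR4 element) were dosed for 24 h. Reporter mRNA was quantified by RT-PCR, fluorescent primer extension, HpaI digestion and capillary electrophoresis; bidirectional fitting versus DMSO baseline.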

[14] = target: Aryl hydrocarbon receptor (Homo sapiens) (UniProt P35869); experiment: ATG_Ahr_CIS: Attagene CIS-FACTORIAL HepG2 Assay for human Aryl Hydrocarbon Receptor (Ahr) (AID 2282930); settings: HepG2 AhR cis-factorial reporter transcription; actives raise or lower the signal
Sequence of Aryl hydrocarbon receptor (Homo sapiens) (P35869 whole entry, looked up): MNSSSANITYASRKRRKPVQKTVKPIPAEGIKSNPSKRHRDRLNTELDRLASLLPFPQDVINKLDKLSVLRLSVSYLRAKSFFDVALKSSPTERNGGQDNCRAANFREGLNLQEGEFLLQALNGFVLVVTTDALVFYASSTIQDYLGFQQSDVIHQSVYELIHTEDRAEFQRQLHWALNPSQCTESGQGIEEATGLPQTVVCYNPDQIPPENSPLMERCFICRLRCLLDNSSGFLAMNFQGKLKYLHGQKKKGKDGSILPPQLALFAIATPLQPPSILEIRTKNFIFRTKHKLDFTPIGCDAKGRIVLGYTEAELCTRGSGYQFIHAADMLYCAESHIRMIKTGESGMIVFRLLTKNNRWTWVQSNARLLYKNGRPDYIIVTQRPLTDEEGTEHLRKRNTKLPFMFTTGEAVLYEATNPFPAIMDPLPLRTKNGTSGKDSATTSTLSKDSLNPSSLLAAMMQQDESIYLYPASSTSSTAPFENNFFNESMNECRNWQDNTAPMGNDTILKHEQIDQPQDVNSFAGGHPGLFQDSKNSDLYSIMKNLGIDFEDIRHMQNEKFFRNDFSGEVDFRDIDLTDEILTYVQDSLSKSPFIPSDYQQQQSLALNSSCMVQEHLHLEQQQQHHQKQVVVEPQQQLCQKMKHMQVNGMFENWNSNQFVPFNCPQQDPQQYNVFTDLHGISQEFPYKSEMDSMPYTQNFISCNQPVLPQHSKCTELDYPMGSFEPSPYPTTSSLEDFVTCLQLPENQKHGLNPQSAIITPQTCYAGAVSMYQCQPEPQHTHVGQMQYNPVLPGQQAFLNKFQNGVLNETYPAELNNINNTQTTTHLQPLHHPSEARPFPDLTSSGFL
How it was run: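 Endogenous factor activity is tracked through cis-promoter reporter units transfected into HepG2 cells. Transcript levels at 24 h are read by fluorescent RT-PCR and capillary electrophoresis, with activity in either direction scored relative to DMSO.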

[15] = ATG_AP_1_CIS: Attagene CIS-FACTORIAL HepG2 Assay for human Activator Protein 1 (AP-1) (AID 2282931); settings: HepG2 Attagene cis-factorial AP-1 reporter mRNA; actives raise or lower the signal
How it was run: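 HepG2 cells transiently transfected with cis-element-driven multiplex reporter units; 24 h compound exposure. Reporter mRNA quantified by RT-PCR, FAM-labelled fragments resolved by capillary electrophoresis; bidirectional fit versus DMSO baseline.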

[16] = ATG_AP_2_CIS: Attagene CIS-FACTORIAL HepG2 Assay for human Activator Protein 2 (AP-2) (AID 2282932); settings: HepG2 AP-2 cis-reporter, Attagene transcription factor profiling; actives raise or lower the signal
How it was run: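 Read-out: fluorescent reporter mRNA via RT-PCR and capillary electrophoresis, 24 h post-dose in transiently transfected HepG2. Endogenous factors drive cis-promoter reporters; gain or loss of signal fitted bidirectionally against DMSO.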

[17] = ATG_BRE_CIS: Attagene CIS-FACTORIAL HepG2 Assay for human Bone Morphogenetic Protein (BMP) Response Element (BRE) (AID 2282933); settings: HepG2 BMP response element reporter, Attagene transcription factor profiling; actives raise or lower the signal
How it was run: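 HepG2 cells transiently transfected with multiplexed cis-element reporter units were dosed with chemical for 24 h. Reporter mRNA was measured by RT-PCR with fluorescent labelling, HpaI digestion and capillary electrophoresis; bidirectional fitting relative to DMSO.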

[18] = target: Transcription factor E2F1 (Homo sapiens) (UniProt Q01094); experiment: ATG_E2F_CIS: Attagene CIS-FACTORIAL HepG2 Assay for human E2F Transcription Factor 1 (AID 2282935); settings: HepG2 Attagene cis-reporter, E2F reporter RNA transcripts; actives raise or lower the signal
Sequence of Transcription factor E2F1 (Homo sapiens) (Q01094 whole entry, looked up): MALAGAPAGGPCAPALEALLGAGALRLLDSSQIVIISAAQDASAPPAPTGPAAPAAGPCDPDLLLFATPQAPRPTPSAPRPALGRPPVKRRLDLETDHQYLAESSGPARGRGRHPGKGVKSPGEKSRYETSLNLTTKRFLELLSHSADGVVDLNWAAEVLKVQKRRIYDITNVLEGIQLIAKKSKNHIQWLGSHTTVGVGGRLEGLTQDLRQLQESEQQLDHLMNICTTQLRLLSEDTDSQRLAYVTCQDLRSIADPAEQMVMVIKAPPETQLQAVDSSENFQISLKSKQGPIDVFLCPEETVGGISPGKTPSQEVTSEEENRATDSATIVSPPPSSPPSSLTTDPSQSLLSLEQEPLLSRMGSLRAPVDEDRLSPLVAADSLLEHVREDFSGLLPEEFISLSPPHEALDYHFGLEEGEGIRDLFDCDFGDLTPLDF
How it was run: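 Transient MRTU transfection of HepG2; 24 h compound exposure; RNA → oligo(dT) RT → PCR → FAM label → HpaI cut → CE fluorescence. Gain/loss of signal fit against DMSO.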

[19] = APR_HepG2_P-H2AX_24hr: Apredica 24-hour HepG2 Assay for H2AX Phosphorylation (AID 2282920); settings: high-content imaging, actives raise or lower the signal
How it was run: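 High-content imaging of phospho-histone H2A.x immunofluorescence, nuclei counterstained with Hoechst 33342, in fixed HepG2 cells. Compounds ran 0.39–200 uM in duplicate for 24 h, final DMSO 0.5%. Signal change fitted both directions against DMSO.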

[20] = target: Retinoic acid receptor alpha (Homo sapiens) (UniProt P10276); experiment: ATG_DR5_RAR_CIS: Attagene CIS-FACTORIAL HepG2 Assay for human Retinoic Acid Receptor Alpha (RARE), DR5 submotif (AID 2282934); settings: HepG2 Attagene cis-factorial RARE DR5 reporter, mRNA; actives raise or lower the signal
Sequence of Retinoic acid receptor alpha (Homo sapiens) (P10276 whole entry, looked up): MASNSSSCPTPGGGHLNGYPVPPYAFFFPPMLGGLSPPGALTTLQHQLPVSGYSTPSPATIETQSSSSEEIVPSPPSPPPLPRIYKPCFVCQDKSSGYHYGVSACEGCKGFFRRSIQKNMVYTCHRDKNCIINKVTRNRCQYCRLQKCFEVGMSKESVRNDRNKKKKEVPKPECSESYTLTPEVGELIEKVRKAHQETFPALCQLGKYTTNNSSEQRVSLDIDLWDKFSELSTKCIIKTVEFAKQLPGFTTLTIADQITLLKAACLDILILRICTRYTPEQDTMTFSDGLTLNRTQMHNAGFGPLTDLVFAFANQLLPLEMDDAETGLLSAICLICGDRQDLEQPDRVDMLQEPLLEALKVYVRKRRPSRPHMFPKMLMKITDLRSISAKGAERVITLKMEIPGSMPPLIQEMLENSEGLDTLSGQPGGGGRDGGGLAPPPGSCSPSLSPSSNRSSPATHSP
How it was run: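 After 24 h of chemical exposure, transiently transfected HepG2 cells were lysed for total RNA; the DR5-regulated reporter transcript was quantified via RT-PCR and capillary electrophoresis, with activity fitted bidirectionally against DMSO.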

In the case of `Cc1cccc(C)c1N`, the outcome [1] is reported as “inactive”, the outcome [2] is reported as “inactive” and the outcome [3] is reported as “inactive”. The outcome [4] was “inactive”, the outcome [5] was “inactive” and the outcome [6] was “inactive”. The outcome [7] was “inactive”, the outcome [8] was “inactive” and the outcome [9] was “inactive”. For the same compound, the outcome [10] was “inactive”, the outcome [11] was “inactive” and the outcome [12] was “inactive”. The outcome [13] was “inactive”, the outcome [14] was “inactive” and the outcome [15] was “inactive”. The outcome [16] was “inactive”, the outcome [17] was “inactive” and the outcome [18] was “inactive”.

In the case of `CC(c1ccc(O)cc1)(c1ccc(O)cc1)c1ccc(O)cc1`, the AC50 [1] is reported as 95.4 µM (active), the outcome [2] is reported as “inactive” and the AC50 [3] is reported as 105 µM (active). For the same compound, the outcome [4] was “inactive”, the AC50 [19] was 111 µM (active) and the outcome [5] was “inactive”. The outcome [6] was “inactive”, the AC50 [8] was 170 µM (active) and the AC50 [9] was 105 µM (active). The AC50 [10] was 8.32 µM (active), the outcome [11] was “inactive” and the AC50 [12] was 20.2 µM (active). The AC50 [13] was 7.38 µM (active), the outcome [14] was “inactive” and the AC50 [15] was 17.9 µM (active). The AC50 [16] was 18.1 µM (active), the AC50 [17] was 18.3 µM (active) and the outcome [20] was “inactive”. The outcome [18] was “inactive”.

For `CCCN(CCC)N=O`, the outcome [1] was “inactive”, the outcome [2] was “inactive” and the outcome [3] was “inactive”. For the same compound, the outcome [4] was “inactive”, the outcome [5] was “inactive” and the outcome [6] was “inactive”. For the same compound, the outcome [7] was “inactive”, the outcome [8] was “inactive” and the outcome [9] was “inactive”. The outcome [11] was “inactive”, the outcome [12] was “inactive” and the outcome [13] was “inactive”. The outcome [14] was “inactive”, the outcome [15] was “inactive” and the outcome [16] was “inactive”. The outcome [17] was “inactive”, the outcome [20] was “inactive” and the outcome [18] was “inactive”.
